Measurements as given in the supplement of paper PMC12808144.

Each compound was assayed on Mel-DCC-11-R (assay: cell viability relative to DMSO control (fraction of DMSO control); higher = less cytotoxic, active = 0.8 or less). Details: 1 µM; 120 h; vemurafenib co-treatment 8 µM.
Procedure, shortened: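 The screen used 384-well plates acoustically pre-spotted with 315 approved anti-cancer drugs from TargetMol, each at 1 µM in duplicate. Into each well went 40 µl of cells, 2500 NHEM-hTERT immortalized melanocytes or 1500 of patient-derived Mel-DCC-11 or its resistant subline Mel-DCC-11-R, and plates were kept 120 h, with the subline also tested alongside 8 µM of its selecting drug. Readout was by ATPlite 1step luminescence. Viability values were normalised to vehicle-treated controls and averaged between duplicates.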

| SMILES | cell viability |
| --- | --- |
| CC(C)(C)c1nc(-c2cccc(NS(=O)(=O)c3c(F)cccc3F)c2F)c(-c2ccnc(N)n2)s1 [Dabrafenib] | 0.894 (inactive) |
| COc1cc(Nc2c(C#N)cnc3cc(OCCCN4CCN(C)CC4)c(OC)cc23)c(Cl)cc1Cl [Bosutinib] | 1.14 (inactive) |
| CCN(CC)CCOc1ccc2c(c1)C(=O)c1cc(OCCN(CC)CC)ccc1-2.Cl.Cl [Tilorone dihydrochloride] | 1.15 (inactive) |
| COc1cc(NS(C)(=O)=O)ccc1Nc1c2ccccc2nc2ccccc12 [Amsacrine] | 0.539 (active) |
| CC[C@@]1(O)C(=O)OCc2c1cc1n(c2=O)Cc2cc3c(CN(C)C)c(O)ccc3nc2-1.Cl [Topotecan hydrochloride] | 0.339 (active) |
| CC(C)C[C@H](NC(=O)[C@H](Cc1ccccc1)NC(=O)c1cnccn1)B(O)O [Bortezomib] | 0.048 (active) |
| CC1=C(/C=C/C(C)=C/C=C/C(C)=C\C(=O)O)C(C)(C)CCC1 [Isotretinoin] | 1.3 (inactive) |
